Laboratory results: PubChem BioAssay AID1159580 (chemical genetic matrix, 2015)
Hit rate of the full screen: of about 5,500 compounds, about 2,000 (36%) were called active. About 18% were inconclusive and are not listed. Rule as the data show it: active = normalized growth mostly below about 0.91 (no sharp cut-off); inconclusive = no clear call, values can overlap the other calls; inactive = mostly above about 0.92. The list shows a part of the results.

Test: chemical genetic growth profiling, strain panel (AID 1159580);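 also: tested at 20 µM; growth read once vehicle control cultures reached saturation at 30 °C; 1 = growth at the plate median or of vehicle wells; lower values mean less growth of the strain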
Details: S. cerevisiae deletion strains, growth OD

Measured: normalized growth

COc1ccc2c(c1)OCC(Cc1ccc(O)c(OC)c1)C2=O (stereo not given)
inactive: locus YAL021C, strain ccr4, stronger effect = lower value 0.982 | locus YAL026C, strain drs2, stronger effect = lower value 0.982 | locus YAL030W, strain snc1, stronger effect = lower value 0.968 | locus YBL061C, strain skt5, stronger effect = lower value 0.978 | locus YBR009C, strain hhf1, stronger effect = lower value 0.972 | locus YBR023C, strain chs3, stronger effect = lower value 0.97 | locus YBR171W, strain sec66, stronger effect = lower value 0.969 | locus YBR231C, strain swc5, stronger effect = lower value 0.971 | locus YBR279W, strain paf1, stronger effect = lower value 0.982 | locus YCL011C, strain gbp2, stronger effect = lower value 0.953 | locus YCL016C, strain dcc1, stronger effect = lower value 0.97 | locus YCL061C, strain MRC1, stronger effect = lower value 0.971 | locus YCL069W, strain vba3, stronger effect = lower value 0.979 | locus YCR088W, strain abp1, stronger effect = lower value 0.965 | locus YDL005C, strain med2, stronger effect = lower value 0.965 | locus YDL040C, strain nat1, stronger effect = lower value 0.972 | locus YDR001C, strain nth1, stronger effect = lower value 0.967 | locus YDR069C, strain doa4, stronger effect = lower value 0.963 | locus YDR137W, strain rgp1, stronger effect = lower value 0.922 | locus YDR159W, strain sac3, stronger effect = lower value 0.957 | locus YDR195W, strain ref2 0.958 | locus YDR297W, strain sur2, stronger effect = lower value 0.98 | locus YDR334W, strain swr1, stronger effect = lower value 0.949 | locus YDR335W, strain msn5, stronger effect = lower value 0.985 | locus YDR392W, strain spt3, stronger effect = lower value 0.882 | locus YEL003W, strain gim4, stronger effect = lower value 0.98 | locus YEL037C, strain rad23, stronger effect = lower value 0.97 | locus YEL061C, strain CIN8 (second series), stronger effect = lower value 0.977 | locus YER015W, strain faa2, stronger effect = lower value 0.974 | locus YER016W, strain bim1, stronger effect = lower value 0.969 | locus YER111C, strain swi4, stronger effect = lower value 0.999 | locus YER155C, strain BEM2 (second series), stronger effect = lower value 0.974 | locus YFR010W, strain ubp6, stronger effect = lower value 0.949 | locus YGL167C, strain pmr1, stronger effect = lower value 0.974 | locus YGL173C, strain kem1, stronger effect = lower value 0.973 | locus YGL227W, strain vid30, stronger effect = lower value 0.979 | locus YGL240W, strain doc1, stronger effect = lower value 0.96 | locus YGL253W, strain hxk2, stronger effect = lower value 0.974 | locus YHR013C, strain ard1, stronger effect = lower value 1 | locus YHR027C, strain rpn1, stronger effect = lower value 0.963 | locus YHR030C, strain SLT2, stronger effect = lower value 1.03 | locus YHR079C, strain IRE1, stronger effect = lower value 1.03 | locus YHR142W, strain chs7, stronger effect = lower value 0.943 | locus YJL092W, strain hpr5, stronger effect = lower value 0.932 | locus YJL095W, strain BCK1 (second series), stronger effect = lower value 0.98 | locus YJL095W, strain BCK1, stronger effect = lower value 1.05 | locus YJL115W, strain asf1, stronger effect = lower value 0.951 | locus YJL129C, strain trk1, stronger effect = lower value 0.943 | locus YJL154C, strain vps35, stronger effect = lower value 0.973 | locus YJL164C, strain tpk1, stronger effect = lower value 0.968 | locus YJL166W, strain qcr8, stronger effect = lower value 0.991 | locus YJL187C, strain SWE1, stronger effect = lower value 0.998 | locus YJR066W, strain TOR1, stronger effect = lower value 0.966 | locus YKL160W, strain elf1, stronger effect = lower value 0.985 | locus YKR026C, strain gcn3, stronger effect = lower value 0.967 | locus YKR091W, strain srl3, stronger effect = lower value 0.965 | locus YLL001W, strain dnm1, stronger effect = lower value 0.954 | locus YLL026W, stronger effect = lower value 0.975 | locus YLL041C, strain sdh2, stronger effect = lower value 0.966 | locus YLR027C, strain aat2, stronger effect = lower value 0.964 | locus YLR113W, strain HOG1, stronger effect = lower value 0.979 | locus YLR221C, strain rsa3, stronger effect = lower value 0.982 | locus YLR258W, strain gsy2, stronger effect = lower value 0.961 | locus YLR262C, strain YPT6 (second series), stronger effect = lower value 0.949 | locus YLR320W, strain mms22, stronger effect = lower value 0.983 | locus YLR342W, strain FKS1, stronger effect = lower value 0.979 | locus YLR357W, strain rsc2, stronger effect = lower value 0.965 | locus YLR370C, strain arc18, stronger effect = lower value 0.948 | locus YLR384C, strain iki3, stronger effect = lower value 0.981 | locus YML120C, strain ndi1, stronger effect = lower value 0.971 | locus YMR058W, strain fet3, stronger effect = lower value 0.964 | locus YMR125W, strain sto1, stronger effect = lower value 0.948 | locus YMR129W, stronger effect = lower value 0.974 | locus YMR205C, strain PFK2, stronger effect = lower value 0.974 | locus YMR231W, strain pep5, stronger effect = lower value 0.99 | locus YNL071W, strain lat1, stronger effect = lower value 0.986 | locus YNL183C, strain NPR1, stronger effect = lower value 0.964 | locus YNL209W, strain ssb2, stronger effect = lower value 0.988 | locus YNL248C, strain rpa49, stronger effect = lower value 0.971 | locus YNL322C, strain KRE1 (second series), stronger effect = lower value 0.977 | locus YNR049C, strain mso1, stronger effect = lower value 0.965 | locus YOR001W, strain rrp6, stronger effect = lower value 0.982 | locus YOR070C, strain gyp1, stronger effect = lower value 0.993 | locus YOR080W, strain dia2, stronger effect = lower value 0.97 | locus YOR083W, strain WHI5, stronger effect = lower value 0.971 | locus YOR106W, strain vam3, stronger effect = lower value 0.952 | locus YOR231W, strain MKK1, stronger effect = lower value 1.06 | locus YOR265W, strain rbl2, stronger effect = lower value 0.975 | locus YOR270C, strain vph1, stronger effect = lower value 0.951 | locus YOR290C, strain snf2, stronger effect = lower value 0.965 | locus YPL051W, strain arl3, stronger effect = lower value 0.983 | locus YPL078C, strain atp4, stronger effect = lower value 0.978 | locus YPL106C, strain sse1, stronger effect = lower value 0.914 | locus YPL240C, strain hsp82, stronger effect = lower value 0.957 | locus YPL256C, strain CLN2, stronger effect = lower value 1.03
